According to ChEMBL document CHEMBL4888484, “Replenishing the malaria drug discovery pipeline: Screening and hit evaluation of the MMV Hit Generation Library 1 (HGL1) against asexual blood stage Plasmodium falciparum ,using a nano luciferase reporter read-out” (2022):
Screen size: about 4,800 compounds; about 420 (8.8%) showed an effect of 50% or more. Shown is part of a subset that was picked to be rich in strong results.

test system: Plasmodium falciparum; assay: Confirmatory screen in NF54 nanoGlo assay, in single point, at 2uM, 72h; format: functional, Erythrocyte; conditions: timepoint 72 hour

Structure (SMILES) | % Inhibition [%]
CCNC(=O)C(=O)NCc1ccc(OC)cc1 | -17
C[C@H]1CCCN(c2nc3ncn(CC(=O)Nc4ccccc4C(F)(F)F)c(=O)c3s2)C1 | -15
O=C(Cc1c[nH]c2ccccc12)Nc1ccc(Cl)c2ncccc12 | 5
OCCNCc1ccc(Cl)cc1Cl | 0
CC(C)(CC(=O)O)CC(=O)Nc1ccc(Cc2nnc3ccccn23)cc1 | -4
Cc1nc2c(sc(=S)n2-c2ccc(Cl)c(Cl)c2)c(=O)[nH]1 | -2
CCCOc1cc2nc(C(F)(F)F)cc(-c3cccs3)c2cc1OCCC | -4
C=CCOC(=S)NC(=O)Cc1ccccc1Cl | 7
CS(=O)(=O)Nc1nc2c(s1)CN(C(=O)c1ccc3c(c1)CCC=C3)CC2 | 0
COc1ccc(N2CCN(c3nccn4nc(-c5cccs5)cc34)CC2)cc1 | 6
Fc1ccccc1N1CCN(c2c3c(nc4nc(Cc5ccc(Cl)cc5)nn24)CCCC3)CC1 | -11
Cc1cc2c(OC[C@@H](O)CN3CCOCC3)cccc2[nH]1 | -13
Cn1ccnc(N[C@@H](COc2ccccc2F)c2ccccc2)c1=O | -7
CC[n+]1ccc(-c2ncc(-c3ccc(C(C)(C)C)cc3)o2)cc1 | 63
CCOC1CC(NC2CC(c3ccc(F)cc3)C2)C12CCC2 (centres undefined) | 67
C=C1C(C)C2C(Cc3c[nH]c4ccccc34)NC(=O)C23C(=O)CC(O)C(O)CC(C)C/C=C/C3C1O (centres undefined) | 44
COc1ccc(C(=O)Nc2ccc3c(c2)C(=O)Nc2cccnc2O3)cc1OC | 46
CN(Cc1ccc(F)cc1Cl)[C@H]1CCc2nnc(C3CCOCC3)n2CC1 | -13
CC1CC(N)CCN1C(=O)c1cccc(-c2noc(C3CC3)n2)c1 (centres undefined) | 2
Cc1cccc2ncnc(N(C)[C@@H](C)Cc3ccc(O)cc3)c12 | 79
Oc1ccccc1CNc1cccc2cccnc12 | 98
Cc1ccc(/N=C(/Nc2ccc(Br)cc2)c2cc(C(C)(C)C)c(O)c(C(C)(C)C)c2)cc1 | -15

Structure (SMILES) | % Inhibition [%]
N#Cc1cc(N2CCc3ccccc3C2)nc2ccccc12 | 2
CS(=O)(=O)N1CC[C@H](N(C(=O)NCCc2ccccc2)C2CCOCC2)C1 | -14
Cc1ccccc1[C@H]1CCN(c2ccc(NC(=O)c3ccc(F)cc3)c(C(=O)O)c2)C1 | -11
O=C(C[C@H]1CCN(C(=O)c2ccc(F)cc2)C1)NC1CC1 | -11
FC(F)(F)c1cnc(N2CCOC3(CCOCC3)CC2)s1 | -2
CC1(C)CC[C@H](NC(=O)CCNc2ncccn2)c2ccccc21 | -8
CCCC(=O)N1CCN(c2c(C)n(-c3ccccc3)c(=O)n(C)c2=O)CC1 | 2
CCNC(=O)NCCOC(=O)c1cccc(C)c1Cl | 1
NC[C@H]1CN(CCc2cccc(Cl)c2)C(=O)O1 | -8
C#CCCCCC(=O)Nc1ncccc1Cl | -2
COCCN(Cc1nc(C(=O)NC(C)C)cs1)C(=O)Nc1ccc(C(C)C)cc1 | 4
O=S(=O)(c1ccccc1C(F)(F)F)N1CC[C@]2(CCN(c3cccnc3)C2)C1 | -2
O=C(Nc1nn(Cc2ccccc2)cc1Cl)c1cc(-c2ccc(OC(F)F)cc2)[nH]n1 | 4
CCOC(=O)N(c1ccccc1)[C@H]1CC(=O)N(c2ccccc2)C1=O | 1
C=CCNC(=S)NS(=O)(=O)c1ccc(Cl)cc1 | 3
O=C(CN1CCCCCC1)Nc1ccc(OCc2ccccc2)cc1 | 0
CC(C(=O)Nc1ncccn1)N1CCCC1Cn1cccn1 (centres undefined) | -4
CNC(=O)COc1c(Cl)ccc(Cl)c1Br | 0
Cc1cccc(CN2C(=O)[C@@H]3CCCN3c3ccc(C#N)cc32)c1 | 0
c1ccc(Nc2nc(-c3ccccc3)cc(-c3ccccc3)n2)cc1 | 3
Cc1ccc(N2CCN(c3c(C(=O)N4CCCCC4)cnc4ccc(F)cc34)CC2)cc1 | -8
COc1nc(-c2cccc(C(=O)NCC3CCOCC3)c2)ncc1F | 66

Structure (SMILES) | % Inhibition [%]
COc1ccc(F)cc1S(=O)(=O)N1CCc2noc(N)c2C1 | 68
Cc1cc(C)c2ccc3ccccc3c2n1 | -4
O=C(c1cnc2ccc(F)cc2c1N1CCC(Cc2ccccc2)CC1)N1CCCC1 | 2
O=C(Cc1ccc(N(Cc2cccc(F)c2)C(=O)c2cccc(F)c2)cc1)NCCN1CCCCC1 | 38
O=C(c1ccnn1C(F)F)N1N=CC[C@]1(O)C(F)(F)F | -5
O=C(Nc1ccccc1)c1ccc2c(c1)C(=O)N(CCc1ccccc1)C2=O | -9
CC1(C)C[C@@H](NC(=O)COc2ccc(CO)cc2)CCO1 | -1
O=C(CN1C[C@@H](c2ccccc2)Oc2ccccc2C1=O)Nc1ccccc1 | -16
Cc1cccc(CN2CCC[C@H](C(=O)c3ccc4c5c(cccc35)CC4)C2)n1 | 63
CC(C)Nc1nc2nonc2n2cnnc12 | 69
CC(C)n1nccc1NC(=O)c1c[nH]c2ccc(F)cc2c1=O | -1
Cn1c(N2CCN(Cc3ccc4c(c3)OCO4)CC2)cc(=O)n(C)c1=O | -12
Cc1ccc(CC(=O)N2C[C@H](c3ccccc3)C(c3ccc(Cl)cc3)=N2)cc1 | 6
CC(C)c1cc(=O)n(Cc2ccccc2Cn2cnc(C(C)C)cc2=O)cn1 | -3
COc1ccc(CNc2nc(-c3nnc(-c4ccccc4)o3)nc3ccccc23)cc1 | 55
O=C(NCC1CC1)c1cn[nH]c1-c1ccccc1 | -1
CCCC[C@H](CC)C(=O)Nc1ccccc1C | 7
Cc1nnc2ccc(S(=O)(=O)Nc3cc(F)cc(F)c3)cn12 | -4
Cc1cccc(C)c1OCC(=O)Nc1ccc(-c2nc3cc4ccccc4cc3[nH]2)cc1 | 10
CCN(CCO)S(=O)(=O)c1ccc2c(c1)CCO2 | -7
